# Only some compounds are listed: those with a hit (about 2.3% of all), similar ones and a draw of the others.
# M1 ag: activates human CHRM1 receptor; CHO-K1 hM1, Fluo-8 calcium fluorescence, agonist mode; 0% DMSO, 100% acetylcholine EC100; activation, % at 3 µM; 0.33% of 360,000 active; AID 588814;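 active = activation above the run's mean compound activation plus 3 SD, cut at about 16% in these data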;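 also: peak over basal fluorescence ratio within a 140 s kinetic read after compound addition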
# Target sequence (P11229 whole entry, looked up): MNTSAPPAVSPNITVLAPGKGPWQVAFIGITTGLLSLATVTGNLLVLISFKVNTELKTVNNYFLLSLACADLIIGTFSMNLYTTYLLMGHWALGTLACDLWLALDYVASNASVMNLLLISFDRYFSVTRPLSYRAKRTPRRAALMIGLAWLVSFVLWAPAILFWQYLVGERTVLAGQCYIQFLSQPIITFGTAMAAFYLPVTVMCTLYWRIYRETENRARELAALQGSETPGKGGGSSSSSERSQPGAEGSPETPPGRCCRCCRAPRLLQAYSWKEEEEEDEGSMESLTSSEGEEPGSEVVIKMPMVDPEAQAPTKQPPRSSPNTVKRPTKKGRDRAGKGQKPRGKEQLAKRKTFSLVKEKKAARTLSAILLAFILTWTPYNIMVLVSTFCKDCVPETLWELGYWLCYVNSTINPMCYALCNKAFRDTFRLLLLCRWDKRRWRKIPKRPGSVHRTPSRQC
# CHO-K1 Ca antag: counter-screen for M1 antagonists: effect in parental CHO-K1 cells | 0.6% of 360,000 active | ATP-induced calcium, Fluo-8 fluorescence | inhibition, % at 3 µM;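 active = inhibition above a per-plate cutoff, the plate's mean sample inhibition plus 3 SD, cut at about 24% in these data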;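 also: 0% = DMSO plus EC80 ATP and 100% = DMSO alone without ATP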
# CHRM1 antagonist: blocks human M1 muscarinic receptor | CHO-K1 hM1, Fluo-8 calcium fluorescence, ACh EC80 antagonist | inhibition, % at 3 µM | 1.3% of 360,000 active;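 active = percent inhibition above its own plate's cutoff, namely the mean of that plate's compound wells plus 3 SD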;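 also: peak over basal fluorescence ratio during 140 s after agonist addition; 0% = ACh EC80 plus DMSO and 100% = DMSO alone without agonist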
# M1 PAM parental: M1 PAM counterscreen hit in parental CHO-K1 cells | activation, % at 3 µM | ATP EC20, Fluo-8 calcium fluorescence; 0% at ATP EC20, 100% at ATP max | 0.02% of 360,000 active;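 active = activation above the run cutoff, the mean activation of all test compounds plus 3 SD, cut at about 40% in these data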;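 also: peak over basal fluorescence ratio in a 140 s read after ATP addition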
# M1 PAM: positive allosteric modulators of human M1 muscarinic receptor; AID 588819; CHO-K1 hM1, Fluo-8 calcium fluorescence, ACh EC20; 0% = ACh EC20, 100% = maximal ACh; 0.088% of 360,000 active; activation, % at 3 µM; P11229; in the data active = activation above about 19%, passing the limit was not always enough
# CHO-K1 Ca ag: nonselective activator or artifact in parental CHO-K1 cells; AID 602248; Fluo-8 calcium fluorescence; scaled to maximal ATP response, vehicle zero; 0.48% of 360,000 active; activation, % at 3 µM; in the data active = activation above about 15%;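 also: untransfected CHO-K1 host cells lacking M1 receptor as counterscreen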
# An asterisk follows results filed as active.
SMILES,M1 ag,CHO-K1 Ca antag,CHRM1 antagonist,M1 PAM parental,M1 PAM,CHO-K1 Ca ag
COc1ccccc1C1OCC(C)([N+](=O)[O-])CO1 (stereo not given),0,-10,-6,17,3,1
CN(C)/C=N/C(=S)Nc1cc(Cl)cc(Cl)c1,-4,10,1,4,1,18*
CCCCc1nc(SCC(=O)N2CCCC2)c2c(=O)n(C)c(=O)n(C)c2n1,-5,-4,-10,-6,8,0
CCc1cc(C(=O)NCC(c2ccco2)N2CCCCC2)sc1C (stereo not given),-9,1,29*,-16,-19,-1
COc1cc([N+](=O)[O-])ccc1NC(=O)NCCCN1CCCC1=O,-5,-9,-2,13,4,0
CN(C(=O)C(Cl)Cl)C1CC2C=CC1C2 (stereo not given),-4,-8,-13,21,12,16*
CCC(=O)N1CCN(c2ccnc3cc(Cl)ccc23)CC1,-4,-11,-11,15,4,2
COCCCNCCCCOc1ccc(OCc2ccccc2)cc1,-8,5,5,1,-4,5
COc1cc([N+](=O)[O-])ccc1NC(=O)CCS(=O)(=O)c1ccc2c(c1)n(C)c(=O)c(=O)n2C,0,-13,-4,12,6,1
Cc1ccc(C(c2sc3nc(C)nn3c2O)N2CCN(CCO)CC2)cc1 (stereo not given),-4,-2,-8,12,6,1
O=C(NC1CCCCC1)C1COc2ccccc2O1 (stereo not given),-7,-3,46*,3,-26,1
CN(C(=O)c1ccc(Br)o1)C1CCS(=O)(=O)C1 (stereo not given),-4,-15,-3,25,6,1
COc1cc2c(cc1NC(=S)Nc1ccccc1C)oc1ccccc12,-5,-9,-15,17,25*,0
C/C(=N\NC(=O)c1c(Cl)c(C)nn1C)c1ccc(NC(=O)c2ccncc2)cc1,-6,9,-2,7,3,0
CCN(CC(=O)Nc1ccc(OC)cc1)C(=O)Cc1ccsc1,1,-17,-25,12,27*,0
O=C(Nc1ccc(Nc2ccccc2)cc1)Nc1ccccc1Cl,-4,-11,-3,3,0,0
COc1ccc(OC)c2sc(N3CCN(c4ccccc4)CC3)nc12,0,28*,9,-5,6,0
O=C1Nc2ccccc2/C1=N/N=C/c1ccc(-c2ccc([N+](=O)[O-])cc2)o1,4,-12,33,9,6,0
COc1ccc(CN2CCNC(=O)C2CC(=O)N(C)CCCN2CCOCC2)cc1C (stereo not given),-3,-14,-6,20,6,0
CN(C)C(CNC(=O)c1ccc(S(=O)(=O)Nc2ccccc2)cc1)c1ccco1 (stereo not given),-6,-3,27*,3,-17,3
C[C@H](NC(=O)c1ccc(C(C)(C)C)cc1)C(=O)N1CCN(C/C=C/c2ccccc2)CC1,38*,-22,46*,16,-16,5
Cc1c(C(=O)NNC(=O)c2ccccc2O)oc2ccccc12,-1,26*,-2,-14,0,0
O=C(COc1ccc(Cl)cc1Cl)Nc1ccc(CN2CCOCC2)cc1,-8,-5,4,8,-10,11
COc1ccc(-c2oc(NC(=O)CCl)c(C#N)c2-c2ccc(OC)cc2)cc1,7,-13,46*,0,12,0
OC(c1ccc(CN2CCCCC2)cc1)c1ncc(-c2ccccc2)[nH]1 (stereo not given),-7,5,-1,-14,0,0
SMILES,M1 ag,CHO-K1 Ca antag,CHRM1 antagonist,M1 PAM parental,M1 PAM,CHO-K1 Ca ag
COc1ccc(NC(=O)c2cc(-c3ccccn3)nc3ccccc23)cc1S(=O)(=O)N(C)C,-3,5,34*,-8,-10,6
O=C(CCCN1C(=O)NC2(CCCC2)C1=O)Nc1ccc(F)cc1,-1,4,10,1,8,0
COc1ccccc1N1CCN(C2=Nc3cccc4cccc2c34)CC1,-15,5,89*,-8,-36,7
CCOc1cccc(OCCCCN2CCCCC2)c1,-7,-8,19*,3,-23,0
Nc1ccc2c(c1)OC1(CCCC1)O2,-6,-11,10,5,-2,1
Cc1ccccc1CCN1CCCC(CN(C)C(=O)C(=O)c2ccco2)C1 (stereo not given),-7,-1,29,-11,-13,0
OC(CCN1CC2CCC(CC2)C1)(Cc1ccccc1)c1ccco1 (stereo not given),-6,-6,86*,3,-28,0
CN1c2ccccc2Oc2nnc(Cl)cc21,-8,27*,7,-16,-5,-1
CS(=O)(=O)NCCNc1ccc(Cl)cc1[N+](=O)[O-],-5,-1,23*,11,-20,6
Cc1ccc(CNC(=S)Nc2ccc(C)c([N+](=O)[O-])c2)cc1,9,29*,18,-13,-16,10
Cc1ccc(S(=O)(=O)NC(=O)C2(C)CCN2C(=O)c2ccccc2CCc2ccccc2)nc1 (stereo not given),-3,-6,-11,4,2,1
CCCc1ncc(C(O)(c2ccccc2)c2ccc(C)cc2)n1C (stereo not given),-8,-9,95*,25,-25,2
Cc1ccc(N/N=C(\C#N)C(N)=S)cc1C,0,7,5,-2,1,16*
Cc1cc(NC(=O)c2ccc(C#N)cc2)on1,-5,-4,-7,11,2,0
CCC(=O)c1ccc(SC(=O)N(C)C)cc1O,-4,-9,9,11,-3,4
COc1ccc(N=C2SCC(=O)N2CCc2ccc(OC)c(OC)c2)cc1,-1,7,36,-1,-15,8
COC(=O)CNC(=O)c1ccc(F)cc1,-1,-8,-12,-1,15,0
CCc1nnc(SCC(=O)NC2CCCCC2)nc1CC,-4,-20,-13,28,15,1
CC1CCN(C2CCN(S(=O)(=O)c3ccc(C(F)(F)F)cc3)CC2)CC1,-13,-21,-7,27,10,-1

# Assay outcomes (PubChem)
